Hits are enriched below; roughly 21% of the tested compounds scored in any of these assays.
CHX counter: counter-screen for Shiga toxin inhibitors: cycloheximide protein synthesis inhibition. cell reporter, cycloheximide protein synthesis inhibition counterscreen. max response, %. 12% of 300,000 active. AID 2314; in the data active means max response mostly above about 13%, no sharp cut-off; inactive means mostly below about 14%; further: read at 38.3 µM for the half of the compounds with a filed dose
Pf growth 48h: inhibits P. falciparum growth in the first generation, 48 h; P. falciparum luciferase growth in erythrocytes, 48 h; Potency, µM (top dose mostly 28.7 µM), most hits filed as inhibitors; 5.9% of 310,000 active
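Compounds are pin-transferred into medium, infected erythrocytes (2% hematocrit, 0.1% parasitemia final) are added, and plates sit one parasite generation at 37 C in 5% CO2. Detection reagent is then added and luminescence measured.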
Shiga inhibitor: blocks Shiga toxin action in Vero cells; Vero cells, Shiga toxin protein synthesis inhibition reporter; inhibition, % at 38.7 µM; 9.2% of 290,000 active; AID 2315; in the data active means inhibition mostly above about 28%, no sharp cut-off; inactive means mostly below about 43%
Pf growth 96h: P. falciparum growth inhibition at 96 hours; P. falciparum luciferase reporter growth, 96 h; AID 504834; Potency, µM (top dose mostly 28.7 µM), usual class: inhibitors; 6.9% of 320,000 active
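Plates of compound plus infected erythrocytes (2% hematocrit, 0.05% parasitemia final) incubate 96 hours, 37 C, 5% CO2. Detection reagent added; reduced luminescence from the parasites' luciferase reporter flags inhibition.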
HCMV inh: inhibitors of human cytomegalovirus; HFF cells, HCMV-luciferase reporter, 72 h; stronger effect = lower value; activity change, negative = inhibition, % at 57.5 µM; 4.5% of 410,000 active; AID 1259415; in the data active means activity change below about -60%; inconclusive means no clear call, values can overlap the other calls; inactive means above about -39%
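After 16 h attachment at 37C, HFF cells received test compound and HCMV-luciferase (1 PFU/cell); reporter luminescence read 72 h later, data normalized against buffer-only and known inhibitor Salinomycin.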
HCV inh: inhibitors of hepatitis C virus infection; AID 651820; 3.4% of 340,000 active; Huh7.5.1 HCVcc-Cre infection, luciferase reporter, 44 h; Potency, µM (series often up to 41.8 µM), actives largely listed as inhibitors
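Cells seeded at 1,000/well and cultured 4 h, then compounds added followed by HCVcc-Cre virus (~0.5 moi). After 44 h further culture, luciferase substrate was added, plates held 15 min at room temperature, and luminescence read for 15 sec.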
Numbers stand for hits; . = inactive; ? = inconclusive; / = no result given; [ ] = remark or other dose. Unless noted, the call rests on the fitted dose curve; in most records, active means well fitted inhibition curve with a large enough effect; inconclusive means small, poorly fitted or top-dose-only effect, or another doubt; inactive means no such curve, though single readings can be large or run the other way.

SMILES	CHX counter	Pf growth 48h	Shiga inhibitor	Pf growth 96h	HCMV inh	HCV inh
CCN(Cc1nc(-c2ccc(Cl)cc2)no1)CC1CCCO1 (stereo not drawn)	14	.	.	?	.	.
Fc1ccc(CNC(=S)Nc2ccc(Cl)cc2)cc1	.	.	.	?	?	.
CC1(C)Cc2c(c(-c3ccco3)nc3sc4c(NCC5CCCO5)ncnc4c23)CO1 (stereo not drawn)	.	.	.	?	.	.
O=C1/C(=C/c2ccccc2)SC(=S)N1CC(=O)N1CCCCC1c1cccnc1 (stereo not drawn)	.	?	.	?	-90	?
Nc1nc(CN2CCc3ccccc3C2)nc(Nc2ccccc2)n1	.	?	.	/	.	?
O=C(c1ccccc1Cl)N1CCSCCS1(=O)=O	/	/	/	/	.	/
O=C(CCn1cccc1)NC1CCCc2ccccc21 (stereo not drawn)	.	.	.	6.6µM	.	.
Cc1cccc(-c2noc(CN(C(=O)c3ccc(C)c(C)c3)C(C)C)n2)c1	/	/	/	/	-95	/
COc1ccc(CNC(=O)c2c([S-])n(-c3ccc(C)cc3)c3cccc[n+]23)cc1	.	?	.	10µM	.	?
CC(=O)Nc1cccc(NC(=O)Nc2cccc3ccccc23)c1	.	.	.	.	.	.
COc1cccc(C(=O)Nc2nnc(C(C)C)s2)c1	27.3	.	46.7	.	.	.
CCN1CCCC1CNC(=O)Cn1cc(C)c(=O)[nH]c1=O (stereo not drawn)	/	/	/	/	.	.
Cc1ccc2c(c1)N(C(=O)NCc1ccccc1)CCO2	/	/	/	/	.	/
Cc1nc2ccccc2c(=O)n1/N=C/c1ccc(O)c(O)c1O	.	.	.	.	.	.
Cc1ccc(NC(=O)CCn2cccn2)cc1Cl	/	/	/	/	.	/
C/C(=N/Oc1nc(C)cc(C)n1)c1ccc(F)cc1	21	.	.	.	.	.
Cc1ccc(C(C(=O)NCc2ccc(F)cc2)N(Cc2ccco2)C(=O)c2snc(C(N)=O)c2N)o1 (stereo not drawn)	.	.	.	.	-81.5	?
CN(C)c1cccc(C(=O)Nc2nnc(Cc3ccccc3)s2)c1	26.1	.	96.1	.	.	?
Cc1c(Cl)cccc1NC(=O)CSc1nc(=O)[nH]c2c1CCCC2	/	/	/	/	.	/
O=C(O)c1cccc(Nc2ncnc3c2cnn3-c2ccccc2)c1	35	.	106	/	.	.
CC(C)/C=C/CN1CCCC(N2CCN(c3cccc(Cl)c3)CC2)C1 (stereo not drawn)	.	?	.	.	.	.
CC(C)=C(NC(=O)c1ccccc1)C(=O)N/N=C/c1ccc(O)cc1	31	.	.	?	.	.
COc1ccc(CCNC(=O)CSc2nc(O)cc(=O)[nH]2)cc1OC	.	3.3µM	.	.	.	.
Cc1ccc(S(=O)(=O)NN2C(=O)c3ccccc3NC2c2ccccn2)cc1 (stereo not drawn)	.	.	.	?	.	?
Cc1c(/C(O)=C2\C(=O)C(=O)N(CCN(C)C)C2c2ccco2)cnn1-c1ccccc1 (stereo not drawn)	30	/	67	.	.	.
SMILES	CHX counter	Pf growth 48h	Shiga inhibitor	Pf growth 96h	HCMV inh	HCV inh
COc1ccc(/C=C2\SC(=S)N(CCC(=O)N(CCO)Cc3ccccc3)C2=O)cc1OC	.	?	.	.	-99	?
Cc1ccc(S(=O)(=O)N2CCCC2C(=O)Nc2ccc(Br)cc2)cc1 (stereo not drawn)	/	/	/	/	-61	/
COc1ccc(C(=O)Nc2ccc(NC(=O)C3CC3)cn2)cc1	.	.	.	?	.	.
CC(=O)c1cccc(NC(=O)c2c(N3CCCC3=O)c3cc(F)ccc3n2C)c1	/	/	/	/	.	/
Cc1oc(-c2cc(F)ccc2F)nc1CN1CCN(c2ncnc3ccccc23)CC1	25	.	.	.	-63	0.56µM
Cc1ccc(S(=O)(=O)N(C)C)cc1NC(=O)C(C)OC(=O)CC1CC2CCC1C2 (stereo not drawn)	/	/	/	/	.	/
CCN(CC)C(=O)C1CCCN(Cc2nc(-c3cccs3)no2)C1 (stereo not drawn)	.	.	.	.	.	.
COCC1CCN(C(=O)c2cc(COc3ccc4ncccc4c3)on2)CC1	.	.	.	?	-75.0	1.12µM
CCOc1ccc(-n2c(SCC(=O)Nc3cc(C)ccc3C)nc3c([nH]c4ccccc43)c2=O)cc1	/	/	/	/	.	/
O=C(N/N=C\c1ccc(-c2ccccc2[N+](=O)[O-])o1)C1COc2ccccc2O1 (stereo not drawn)	.	.	.	?	?	.
COc1cc(C(CCN2CCCC(C)C2)c2c(OC)cc(OC)c3c(-c4ccccc4)cc(=O)oc23)cc(OC)c1OC (stereo not drawn)	.	7.38µM	.	2.94µM	/	?
Cc1cc(C)cc(NC(=O)Cn2c(-c3cncs3)nc3ccccc32)c1	/	/	/	/	.	/
COCC(=O)/C=C1\Sc2ccccc2N1C	.	.	.	.	.	.
COc1cc(C)c(Cc2cnc(N)nc2N)cc1OC	.	3.8µM	.	2.7µM	/	/
CCOC(=O)Nc1ccc2nc(-c3cscn3)[nH]c2c1	/	/	/	/	.	/
CCCCC1CCC(C(=O)N2CC(=O)Nc3ccc(Cl)cc3C2c2ccc(F)cc2)CC1 (stereo not drawn)	/	/	/	/	.	/
COc1ccc(-c2nnc3sc(-c4ccco4)nn23)cc1OC	.	.	.	/	.	.
CCCN(CCC)CCCNC(=O)c1cc2c(-c3ccc(OC)c(OC)c3)nn(C)c2s1	.	2.1µM	.	.	.	?
Cc1ccc(-c2nnc(/C=C/c3ccccc3)o2)cc1	50.2	.	147.5	.	.	.
C/C(=C\C=C(C#N)C#N)c1cc(C#N)c(N)o1	.	?	.	?	?	.
COc1ccc(CNC(=O)C2CCN(S(=O)(=O)N3CCCCC3)CC2)c(OC)c1	.	.	.	.	.	.
O=C(O)CCC(=O)N1CCN(c2ccc(C(=O)c3ccc(F)cc3)cc2)CC1	.	.	.	/	.	.
COc1cc(Cl)c(C)cc1NC(=O)CCCN1C(=O)C(c2ccccc2)Oc2cccnc21 (stereo not drawn)	/	/	/	/	.	/
O=C(c1cccc(-c2nnc(-c3ccccc3)o2)c1)N1CCCCCC1	36.5	.	102.1	/	.	?
Cc1cccc(C(c2sc3nc(-c4ccco4)nn3c2O)N2CCOCC2)c1 (stereo not drawn)	/	/	/	/	.	/
SMILES	CHX counter	Pf growth 48h	Shiga inhibitor	Pf growth 96h	HCMV inh	HCV inh
CC(C)Oc1cccc(C(=O)C2CCCN(C(=O)CCc3cnn(C)c3)C2)c1 (stereo not drawn)	51.6	.	65.8	?	.	/
O=C(Cc1ccc(Cl)cc1)Nc1ccc(Br)cc1	30.5	.	73.8	.	.	.
CSCC[C@H](NC(=O)[C@H](Cc1c[nH]c2ccccc12)NC(=O)CNC(=O)[C@H](Cc1ccc(O)cc1)NC(=O)[C@H](C)NC(=O)[C@H](CCC(=O)O)NC(=O)[C@H](CCC(=O)O)NC(=O)[C@H](CCC(=O)O)NC(=O)[C@H](CCC(=O)O)NC(=O)[C@H](CCC(=O)O)NC(=O)[C@H](CC(C)C)NC(=O)[C@H](Cc1c[nH]c2ccccc12)NC(=O)[C@@H]1CCCN1C(=O)CNC(=O)[C@@H]1CCC(=O)N1)C(=O)N[C@@H](CC(=O)O)C(=O)N[C@@H](Cc1ccccc1)C(=O)NCC(=O)O	.	/	.	/	/	/
CCN(CC)c1ccc(N=Cc2ccccc2[N+](=O)[O-])cc1	.	2.33µM	.	.	.	?
CCC(CC)C(=O)N1CCCC(c2nc(-c3cccs3)no2)C1 (stereo not drawn)	.	.	61	/	.	.
Nc1[nH]c(C(=O)c2ccccc2)c(-c2ccccc2C(F)(F)F)c1C(=O)NCCc1cccs1	/	/	/	/	.	/

Assay outcomes: PubChem BioAssay, National Center for Advancing Translational Sciences (NCATS)
